# Casp7 inh: qHTS Assay for Allosteric/Competitive Inhibitors of Caspase-7. P55210. recombinant caspase-7, Ac-DEVD-AFC fluorescence rate. Potency, µM (top dose mostly 57.5 µM), without a hit: top-dose activity change, negative = inhibition, hits mostly inhibitors. hit rate 0.02% among 75,000; active = well fitted inhibition curve with a large enough effect in the main read-out, with a control signal flat, not every such curve was filed as active; inconclusive = small, poorly fitted or top-dose-only effect, or a change in a side signal; note: % of control where 0% means no effect
# Target sequence (P55210 24-198 limits assumed): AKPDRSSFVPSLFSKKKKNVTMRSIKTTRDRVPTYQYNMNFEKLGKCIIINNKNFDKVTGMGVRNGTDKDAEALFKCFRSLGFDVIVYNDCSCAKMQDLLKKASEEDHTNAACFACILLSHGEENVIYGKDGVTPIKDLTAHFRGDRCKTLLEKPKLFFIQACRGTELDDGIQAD
# Target sequence (P55210 207-303 limits assumed): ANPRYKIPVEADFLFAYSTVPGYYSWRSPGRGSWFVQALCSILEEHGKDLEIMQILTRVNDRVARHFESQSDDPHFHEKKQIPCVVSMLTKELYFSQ
# Casp1 inh: qHTS Assay for Allosteric/Competitive Inhibitors of Caspase-1. Caspase-1 enzyme, Ac-WEHD-AFC fluorogenic rate. Potency, µM (series often up to 57.5 µM), inactives show at the highest dose activity change, negative = inhibition, actives largely listed as inhibitors. P29466. AID 900, 2007. hit rate 0.03% among 75,000;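 note: plate controls were vehicle for no effect and no substrate for full effect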
# Target sequence (P29466 120-297 limits assumed): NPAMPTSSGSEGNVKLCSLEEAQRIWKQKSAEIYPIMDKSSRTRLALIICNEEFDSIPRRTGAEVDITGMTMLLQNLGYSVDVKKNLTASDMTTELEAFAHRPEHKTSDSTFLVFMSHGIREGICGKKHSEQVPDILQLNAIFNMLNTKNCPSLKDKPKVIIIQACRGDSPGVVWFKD
# Target sequence (P29466 317-404 limits assumed): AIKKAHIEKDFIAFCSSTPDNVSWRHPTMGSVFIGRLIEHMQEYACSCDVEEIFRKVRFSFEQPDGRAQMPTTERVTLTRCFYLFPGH
# Luciferase inh: qHTS Assay for Inhibitors of Firefly Luciferase; hit rate 2.2% among 72,000; purified firefly luciferase, luminescence, 8 min; AID 411, 2009; Potency, µM (series often up to 57.1 µM), for inactives: top-dose activity change, negative = inhibition, most hits filed as inhibitors; note: % is set by controls: 0 for no effect and ±100 for the full control effect; nearly all actives have a fitted effect of over 40% in size
#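 Here, luciferase activity is measured as luminescence following an 8 min room-temperature reaction at 10 uM ATP, pH 7.2. Every library sample is titrated.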
# GBA activity: Glucocerebrosidase. Lysosomal acid glucosylceramidase (Homo sapiens), P04062. purified enzyme, resorufin glucoside fluorescence (screen aimed at inhibitors), 20 min. Potency, µM. hit rate 1.1% among 48,000. AID 360, 2006; in the data active = potency below about 15 µM; inconclusive = mostly about 16 µM to 33 µM;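 note: the screen sought inhibitors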
#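 Compounds titrated against 0.2 nM normal enzyme, 30 uM resorufin beta-D-glucopyranoside substrate, citrate/phosphate buffer with taurocholate and tween-20, pH 5.9. Reaction ran 20 min at room temperature; fluorescence (Ex 548/Em 600) gave AC50.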
# Bst PK mod: Pyruvate Kinase; purified pyruvate kinase, luminescence ATP production; ribose 5-phosphate activator present at AC10; Potency, µM; hit rate 1.2% among 51,000; AID 361, 2006; in the data active = potency below about 11 µM; inconclusive = mostly about 12 µM to 25 µM;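 the screen sought inhibitors and activators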;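 note: scaled between full activation by ribose 5 phosphate and full inhibition by luteolin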
# * marks the source's active call; other numbers are inactive results; i = inactive; ? = inconclusive; / = no result shown; [ ] = remark or other dose. Only some compounds are listed: those with a hit (about 3.1% of all), similar ones and a draw of the others. Unless noted, calls come from the whole dose curve; as a rule, active = well fitted inhibition curve with a large enough effect; inconclusive = small, poorly fitted or top-dose-only effect; inactive = flat fitted curve, though single readings scatter. Potency is the fitted concentration of half-maximal effect.
SMILES,Casp7 inh,Casp1 inh,Luciferase inh,GBA activity,Bst PK mod
O=C(CC(=O)c1ccccc1)Nc1ccc2c(c1)OCCO2,0%,-1%,20µM*,>77,/
N#Cc1cc(-c2ccccc2)oc1NC(=O)c1ccco1,0%,-1%,25µM*,>77,/
Cc1ccc(C2=C(Cl)C(=O)C(c3ccc(C)cc3)=C(Cl)C2=O)cc1,-2%[11.5 µM],4%[11.5 µM],-1%[11.4 µM],/,/
O=C(Cn1cnc2ccccc2c1=O)Nc1ccc2c(c1)OCCO2,0%,1%,13µM*,>77,i
COc1ccccc1Nc1nc(N)nc(-c2cc3ccccc3o2)n1,-5%,-4%,-23%,>77,/
Cc1ccc(CNc2ccc(N3CCOCC3)cc2)s1,-2%,-2%,13µM*,>77,i
O=C(Nc1ccncc1)c1ccc2c(c1)OCCO2,1%,0%,?,/,/
Cc1ccc2nc(NC(=O)COC(=O)c3ccco3)sc2c1,-2%,1%,-14%,>77,/
Fc1ccccc1CSc1ncnc2c1oc1ccccc12,-1%,-2%,13µM*,/,?
O=C(O)c1c2c(c(O)c3c1CN(C1CCCCC1)CO3)OCN(C1CCCCC1)C2,-6%[11.5 µM],-11%[11.5 µM],1%[11.4 µM],/,/
O=C(OCC(=O)c1c[nH]c2ccccc12)c1ccco1,0%,-2%,16µM*,>77,?
C=C(CO)C1Cc2c(ccc3c2OC2COc4cc(OC)c(OC)cc4C2C3=O)O1 (centres undefined),0%,0%,/,/,/
O=c1c(O)c(-c2ccc(O)c(O)c2)oc2c(OC[C@H]3O[C@@H](O)[C@@H](O)[C@H](O)[C@@H]3O)c(O)cc(O)c12,/,/,-2%[11.4 µM],/,/
CCc1ccc(NC(=O)c2cc(C)on2)cc1,-1%,-2%,7.9µM*,?,i
Cc1cccnc1Nc1nc(-c2ccc(O)cc2O)cs1,4%,-2%,16µM*,?,1.7*
O=C(Cc1c(O)c2ccccc2[nH]c1=O)NC1CCCCCC1,-5%,-3%,-5%,>77,>57
O=C(c1ccc2nc(N3CCOCC3)sc2c1)N1CCCC1,-1%,-2%,0%,/,/
N[C@@H](Cc1[nH]nc2ccccc12)C(=O)O,0%[11.5 µM],5%[11.5 µM],1%[11.4 µM],/,/
C[C@@H]1NCC[C@H](CC(=O)O)[C@H]1CC(=O)O,1%[11.5 µM],3%[11.5 µM],2%[11.4 µM],/,/
O=C(O)/C(Cc1ccc([N+](=O)[O-])cc1)=N/O,0%[11.5 µM],-3%[11.5 µM],0%[11.4 µM],/,/
O=C(CSc1nc2c(c(=O)n1-c1ccc(Cl)cc1)SCC2)Nc1nccs1,-4%,0%,-2%,>77,>57
CCCCCCCCCCCCC/C=C\[C@H](O)[C@H](N)CO,/,/,-3%,/,/
CCc1nnc(NC(=O)c2ccc(OC)cc2OC)s1,-1%,-5%,7.9µM*,/,/
COc1cccc(-c2nc3ccc(O)cc3c(=O)o2)c1,1%,-2%,?,13*,11*
CCC=O,0%,-1%,/,/,/
SMILES,Casp7 inh,Casp1 inh,Luciferase inh,GBA activity,Bst PK mod
O=C(NC1=NC2CCCCC2N1)c1ccccc1 (centres undefined),2%,1%,1.3µM*,?,?
COC(=O)CC(=O)CSc1nc2c(cc1C#N)CCCCC2,?,?,13µM*,>77,i
CC(=O)[C@H]1CC[C@@H]2[C@]1(C)CC=C1[C@]23C=C[C@]2(C[C@H](O)CC[C@@]12C)[C@H](C(=O)O)[C@@H]3C(=O)O,0%[11.5 µM],-1%[11.5 µM],4%[11.4 µM],/,/
CC(=O)OCC(=O)NCc1ccc2c(c1)OCO2,-3%,0%,1%,>77,>57
O=C(Nc1ccc(-c2cn3ccsc3n2)cc1)C1COc2ccccc2O1 (centres undefined),-1%,-1%,-24%,?,/
CC(=O)c1cccc(NC(=O)c2cc(C(C)C)on2)c1,0%,-1%,16µM*,/,/
CC(C)n1c(-c2ccc(N(C)C)cc2)nc2ccccc21,0%,-2%,13µM*,>77,/
Cc1ccccc1NC(=O)CSc1nc2c(c(-c3ccco3)c1C#N)CCCC2,0%,-2%,1%,>77,>57
Cc1ccc(-c2nnc(Nc3ccccc3)o2)cc1,0%,-1%,0.63µM*,>77,0.46*
O=C(NCCN1CCCCC1)c1ccc(Cc2nc3ccccc3[nH]2)cc1,0%,-2%,/,/,/
CCC(C)NC(=O)CCC(=O)Nc1ccc2nc(N3CCOCC3)cc(C)c2c1 (centres undefined),-5%,0%,-17%,6.1*,>57
COCCN1Cc2cccc(C(=O)Nc3ccc(S(=O)(=O)N4CCCCCC4)cc3)c2C1=O,2%,-1%,1%,15*,>57
c1ccc2c(c1)nc(Nc1ccc3c(c1)OCO3)c1nnnn12,-16%,-11%,?,>77,8.6*
O=S1(=O)C=C(Sc2nc3ccccc3s2)c2ccccc21,-5%,-3%,13µM*,11*,>57
Cc1cc(C(=O)Nc2cccc(C(=O)O)c2)oc1C,0%,-1%,16µM*,>77,i
CC(C)C(=O)Nc1ccc(NC(=O)c2cc3ccccc3o2)cc1,-1%,0%,-23%,9.8*,>57
O=C(Nc1ccc2nc(-c3ccco3)[nH]c2c1)c1cccs1,?,-17%,13µM*,>77,10*
c1ccc2c(c1)Cn1nnnc1-2,-1%,-3%,2%,>77,>57
Cc1ccc(-c2noc(-c3cccs3)n2)cc1,-3%,-3%,7.9µM*,/,/
C=CCNc1nc(N)c(C(=O)Nc2cc(C)on2)s1,0%,-2%,20µM*,/,/
O=C(NCc1cccnc1)[C@@H]1[C@@H](C(=O)O)[C@H]2CC[C@@H]1O2,-1%[11.5 µM],-2%[11.5 µM],3%[11.4 µM],/,/
COc1cccc(N2CCN(Cc3nc(N)nc(Nc4ccccc4OC)n3)CC2)c1,-1%,-2%,2%,3.9*,>57
CCOC(=O)c1cnn(-c2cc(C)c3ccccc3n2)c1N,3%,0%,0%,12*,/
COc1cccc(Cn2c(C3CC3)nc3ccc(NC(=O)c4ccco4)cc3c2=O)c1,-3%,-6%,-3%,/,/
Clc1cccc(C=NC=Nc2cccc(Cl)c2)c1,0%,-3%,2µM*,/,/
SMILES,Casp7 inh,Casp1 inh,Luciferase inh,GBA activity,Bst PK mod
Cc1cccc(-c2cc3nc4c(c(N5CCC6(CC5)OCCO6)n3n2)CCCC4)c1,0%,1%,-2%,i,>57
COc1ccccc1-c1cc(C(F)(F)F)nc(S(=O)(=O)CCCC(=O)Nc2cc(C)on2)n1,1%,-2%,0%,9.4*,>57
C=CCNc1ncnc2c1[nH]c1ccc(C)cc12,1%,0%,10µM*,?,?
COc1ccc(N(CC(=O)Nc2ccc(C)c(C)c2)S(=O)(=O)c2c(C)n[nH]c2C)cc1,-1%,0%,0%,15*,>57
CCOC(=O)c1ccc2nc(NC(=O)c3ccco3)sc2c1,0%,-3%,16µM*,?,i
CN(C)S(=O)(=O)c1cccc(-c2cn3ccccc3n2)c1,0%,3%,-17%,>77,/
COc1cc2cc3c4c(cc(OC)c(OC)c4c2cc1OC)CCN3C,?,/,-3%[11.4 µM],/,/
NC(N)=N/N=C(\c1ccc(Cl)cc1)C1CC1,-1%[11.5 µM],0%[11.5 µM],1%[11.4 µM],/,/
O=C(O)CCC(=O)c1ccc2c(c1)OCCO2,1%,-1%,-6%,/,/
O=C(NCCN1CCCCC1)c1ccc(-n2c(=O)c(=O)[nH]c3ccccc32)cc1,-2%,1%,/,/,/
O=C(c1cc(-c2ccc3c(c2)OCO3)on1)N1CCOCC1,0%,-5%,7.9µM*,>77,?
